We go through 24 compounds from PubChem BioAssay (NCATS).

SMILES strings stand for the structures. Where “and” joins values, the source holds several entries; their conditions need not be identical. Equal entries are not always repeated. Results filed as inconclusive are left out. A number with no mark means an inactive call. Calls of active or inactive are those of the source. Calls follow the shape of the dose curve; as a rule, active = well fitted curve in the direction sought with a large enough effect; inconclusive = small, poorly fitted or top-dose-only effect, or another doubt; inactive = no such curve, though single readings can be large; an effect the other way counts as inactive or inconclusive.

A short description of test [1]: Viability qHTS for spleen associated tyrosine kinase inhibitor (SYKi) naive MV4-11 cells (AID 1963823). Also: nearly all actives have a fitted effect of over 40% in size. The procedure, abridged: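 SYKi-naive MV4-11 AML cells, 500 per well, were exposed to library compounds for 72 hr at 37 C, 5% CO2. Viability was then read by CellTiter-Glo luminescence after 10 min at room temperature.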
Test [2] is described as follows: Viability qHTS for spleen associated tyrosine kinase inhibitor (SYKi) drug resistant MV4-11 cells (AID 1963824). Also: nearly all actives have a fitted effect of over 35% in size. A digest of the protocol:
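CellTiter-Glo luminescence, read 10 min after reagent addition, reports viability after a 72 hr compound exposure. Cells are an MV4-11 line made resistant to SYK inhibition, seeded at 500 per well onto compound-containing plates.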
(In general: Quantitative high-throughput screening tests each substance at several concentrations.)

Test [3] is described as follows: Cellular viability qHTS for adrenocortical cancer (ACC) cell line SW-13 (AID 1963989). Also: nearly all actives have a fitted effect of over 65% in size.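 As to activity (max response): cells grown in serum-free medium with ITS supplement; % is scaled to controls: 0 for no effect and ±100 for the full control effect.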 The conditions noted are these: SW-13 ACC cells viability, CellTiter-Glo, 48 h; activity (max response): stronger effect = lower value. The procedure, abridged: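 48 h treatment, SW-13 in ITS/DMEM serum-free; doses up to 46 uM; readout CellTiter-Glo luminescence; curve fit four-parameter logistic.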
Potency is read from the fitted curve at half-maximal effect.

Regarding `C=C1c2cccc(O)c2C(O)=C2C(=O)[C@]3(O)C(O)=C(C(N)=O)C(=O)[C@@H](N(C)C)[C@@H]3[C@@H](O)[C@H]12`, the Potency entry in test [1] and in test [2] was “inactive” each time. The activity (max response) in test [3] is 3.29%.
Turning to `Cc1cc(C(=O)Nc2cc(Nc3ccc4c(/C=C/c5ccccn5)n[nH]c4c3)ccc2F)n(C)n1`, the Potency in test [1] is 9.2 µM (active) and 5.25 µM (active); in test [2], 9.2 µM (active) and 5.25 µM (active); in test [3], 22.4 µM (active).
In the case of `O=C(/C=C/c1cccnc1)NCCCCC1CCN(C(=O)c2ccccc2)CC1`, the Potency is 0.0053 µM (active) in test [1], 0.0053 µM (active) in test [2] and 0.0126 µM (active) in test [3].
With `Nc1nc(F)nc2c1ncn2C1OC(COP(=O)(O)O)C(O)C1O` (configuration not stated), the figures for the Potency in test [1] and in test [2] were 10.5 µM (active) and 14.8 µM (active), respectively. The activity (max response) in test [3] was -0.687%.
As for `O=C1NC(=O)C(c2c[nH]c3ccccc23)=C1c1c[nH]c2ccccc12`, the results for the Potency in test [1], in test [2] and in test [3] were 1.86 µM (active), 1.16 µM (active) and 25.1 µM (active), respectively.
For `Cn1ncc(Cl)c1-c1cc(C(=O)N[C@H](CN)Cc2ccc(F)c(F)c2)sc1Cl`, the Potency in test [1] is 9.2 µM (active) and 5.9 µM (active); in test [2], 11.6 µM (active) and 4.68 µM (active); in test [3], 8.91 µM (active).
Take `CC1=C(C(=O)O)N2C(=O)[C@@H](NC(=O)[C@H](N)c3ccccc3)[C@H]2SC1`: the Potency result in test [1] and in test [2] was “inactive” in each case. Also, the activity (max response) in test [3] is 10%.
With `N[C@@H](Cc1ccc(O)cc1)C(=O)O`, the viability (% of control) in test [1] is 88.5% [at 9.25 µM]. For the same compound, the viability, % of control in test [2] was 81.6% [at 9.25 µM]. Also, the activity (max response) in test [3] is 7.19%.
`Cc1[nH]nc(C(F)(F)F)c1Cc1sc2c(c1C(=O)N1C[C@](C)(O)CO1)c(=O)n(C)c(=O)n2C(C)C`: the Potency result in test [1] and in test [2] was “inactive” each time. Moreover, the activity (max response) in test [3] was 14.8%.
For the compound `NS(=O)(=O)c1cc2c(cc1Cl)NC(CSCc1ccccc1)=NS2(=O)=O`, the Potency result in test [1] and in test [2] was “inactive” in each case. The activity (max response) in test [3] is -2.17%.
Take `O=C(O)COC(=O)Cc1ccccc1Nc1c(Cl)cccc1Cl`: the Potency entry in test [1] and in test [2] was “inactive” throughout. Also, in test [3], the activity (max response) is 7.51%.
As to `CCCCNc1ncc2c(-c3ccc(F)cc3)nn(CC3CCC(N)CC3)c2n1` (configuration not stated), the values for the Potency in test [1], in test [2] and in test [3] were 0.008 µM (active), 0.0112 µM (active) and 11.3 µM (active), respectively.
`CCCc1ccc(OCC(=O)N2CCN(C(=O)COc3ccc(CCC)cc3OC)CC2)c(OC)c1`: the Potency result in test [1] and in test [2] was “inactive” in each case. The activity (max response) in test [3] was 4.95%.
With `CCCCC(CC)COC(=O)/C=C/c1ccc(OC)cc1` (configuration not stated), the Potency result in test [1] and in test [2] was “inactive” each time. Further, in test [3], the activity (max response) was 1.77%.
`O=C(c1ccc(/C=C/c2n[nH]c3ccccc23)cc1)N1CCNCC1`: the Potency in test [1] is 0.058 µM (active); in test [2] it was 0.206 µM (active). Also, the activity (max response) in test [3] is -10.3%.
The like results for `CC1(C)OCCn2c1nc1c(N3CCOCC3)nc(-c3cnc(N)nc3)nc12` were, in that order, 1.32 µM (active), 2.95 µM (active) and -17.2%.
With `COC(=O)C1=C(C)NC(c2ncc(F)cc2F)=N[C@H]1c1ccc(F)cc1Cl`, the results for the Potency in test [1] and in test [2] were 20.9 µM (active) and 9.34 µM (active), respectively. Also, the activity (max response) in test [3] was -9.49%.
On the same counts, the results for `C=C1C(=O)OC2/C=C(/C)CC/C=C(/C)CCC12` (configuration not stated) are 8.33 µM (active), 5.25 µM (active) and -9.66%.
Regarding `c1ccc(CC2=NCCN2)cc1`, the Potency result in test [1] and in test [2] was “inactive” in each case. Besides, the activity (max response) in test [3] was -11.9%.
Regarding `Nc1nc(F)nc2c1ncn2[C@@H]1O[C@H](COP(=O)(O)O)[C@@H](O)[C@@H]1O`, the Potency in test [1] was 8.33 µM (active); in test [2], 14.8 µM (active). Moreover, the activity (max response) in test [3] is -12.7%.
`C[C@]12CC[C@@H]3c4ccc(O)cc4C[C@@H](CCCCCCCCCS(=O)CCCC(F)(F)C(F)(F)F)[C@H]3[C@@H]1CC[C@@H]2O` (some centres not stated): the Potency entry in test [1] and in test [2] was “inactive” each time. Also, in test [3], the activity (max response) was -10.5%.
In the case of `O=C(O)[C@@H]1[C@H]2C[C@H]3c4[nH]c5ccccc5c4CCN3C[C@@H]2CC[C@@H]1O`, the Potency in test [1] was 2.66 µM (active); in test [2] it was 5.96 µM (active). Moreover, the activity (max response) in test [3] was 3.73%.
As for `CN(C)Cc1ccc(S(=O)(=O)n2ccc(/C=C/C(=O)NO)c2)cc1`, the Potency in test [1] is 3.32 µM (active); in test [2] it was 2.35 µM (active); in test [3], 12.6 µM (active).
On the same counts, the results for `NCCCC[C@H](NC(=O)[C@@H](NC(=O)[C@H](Cc1c[nH]c2ccccc12)NC(=O)[C@H](CCCCN)NC(=O)[C@H](CCCCN)NC(=O)[C@H](Cc1c[nH]c2ccccc12)NC(=O)[C@H](Cc1c[nH]c2ccccc12)NC(=O)[C@H](CCCCN)NC(=O)[C@@H](N)CCCCN)C(c1ccccc1)c1ccccc1)C(N)=O` are 8.33 µM (active), 10.5 µM (active) and 31.6 µM (active).
